Results: publication PMC7862700, “An all-to-all approach to the identification of sequence-specific readers for epigenetic DNA modifications on cytosine”

Columns and labels:
Assay in all cases: DAPPL (digital affinity profiling via proximity ligation, sequencing); 10 mM Tris-HCl pH 7.5, 50 mM NaCl, 1 mM DTT, 4% glycerol, room temperature, 30 min; GST-TFs on glutathione beads, 16-mer random dsDNA library, 0.1% formaldehyde crosslink after washing; high values mean tight binding
Conditions in all cases: protein: recombinant; tags: N-terminal GST; dsDNA, one strand shown
FLI1 = molecular target: T1, FLI1 (Homo sapiens, UniProt Q01543 1-452)
T1 sequence: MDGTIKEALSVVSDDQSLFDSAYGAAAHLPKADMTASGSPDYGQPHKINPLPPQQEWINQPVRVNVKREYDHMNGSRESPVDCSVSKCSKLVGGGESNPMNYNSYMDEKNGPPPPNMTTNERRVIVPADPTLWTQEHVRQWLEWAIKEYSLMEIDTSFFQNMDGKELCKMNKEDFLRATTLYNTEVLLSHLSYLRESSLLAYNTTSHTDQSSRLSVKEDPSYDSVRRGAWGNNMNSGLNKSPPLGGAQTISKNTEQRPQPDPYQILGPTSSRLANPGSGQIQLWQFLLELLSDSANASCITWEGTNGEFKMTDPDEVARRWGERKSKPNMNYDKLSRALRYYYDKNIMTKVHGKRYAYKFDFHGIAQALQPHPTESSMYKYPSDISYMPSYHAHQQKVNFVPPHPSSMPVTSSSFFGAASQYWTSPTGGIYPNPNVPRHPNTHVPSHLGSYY
How it was run: (§1)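 GST fusions of human transcription factors were expressed in yeast and captured with glutathione beads. Once given DNA barcodes and pooled alongside a tag-only sample, they were incubated for 30 min at room temperature with 200 nmole of a random double-stranded 16-mer DNA library in Tris/NaCl/DTT/glycerol buffer, then washed, crosslinked (0.1% formaldehyde), proximity-ligated, PCR-amplified and sequenced on an Illumina NextSeq500. The binding signal of each hexamer is its read frequency for a factor divided by its frequency for the tag-only sample.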

ELK1 = molecular target: T2, ELK1 (Homo sapiens, UniProt P19419 1-428)
T2 sequence: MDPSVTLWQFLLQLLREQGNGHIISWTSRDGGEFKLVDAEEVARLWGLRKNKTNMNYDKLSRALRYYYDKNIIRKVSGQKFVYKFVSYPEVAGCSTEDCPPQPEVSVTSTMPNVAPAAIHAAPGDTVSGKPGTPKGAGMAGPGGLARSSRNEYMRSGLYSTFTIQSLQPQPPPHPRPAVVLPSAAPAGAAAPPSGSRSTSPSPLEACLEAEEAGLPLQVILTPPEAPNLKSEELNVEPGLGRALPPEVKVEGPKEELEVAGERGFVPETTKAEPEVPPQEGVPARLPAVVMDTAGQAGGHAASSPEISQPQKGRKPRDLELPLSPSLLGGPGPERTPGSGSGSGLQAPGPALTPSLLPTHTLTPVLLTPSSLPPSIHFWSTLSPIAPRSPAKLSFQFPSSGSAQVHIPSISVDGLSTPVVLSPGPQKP
How it was run: as §1

GABPA = molecular target: T3, GABPA (Homo sapiens, UniProt Q06546 1-454)
T3 sequence: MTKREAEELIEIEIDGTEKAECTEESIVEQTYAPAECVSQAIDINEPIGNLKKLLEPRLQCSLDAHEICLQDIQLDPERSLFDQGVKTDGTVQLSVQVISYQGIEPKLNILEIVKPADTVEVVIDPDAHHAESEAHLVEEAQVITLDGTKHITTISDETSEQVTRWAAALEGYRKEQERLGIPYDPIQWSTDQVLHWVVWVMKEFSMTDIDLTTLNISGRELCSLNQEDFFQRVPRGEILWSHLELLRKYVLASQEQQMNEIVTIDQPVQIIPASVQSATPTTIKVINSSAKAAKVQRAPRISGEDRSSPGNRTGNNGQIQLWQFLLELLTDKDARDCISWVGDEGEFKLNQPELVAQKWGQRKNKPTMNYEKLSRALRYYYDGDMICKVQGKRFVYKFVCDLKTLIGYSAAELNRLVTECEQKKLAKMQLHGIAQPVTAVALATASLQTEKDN
How it was run: as §1

ERG = molecular target: T4, ERG (Homo sapiens, UniProt P11308 1-479)
T4 sequence: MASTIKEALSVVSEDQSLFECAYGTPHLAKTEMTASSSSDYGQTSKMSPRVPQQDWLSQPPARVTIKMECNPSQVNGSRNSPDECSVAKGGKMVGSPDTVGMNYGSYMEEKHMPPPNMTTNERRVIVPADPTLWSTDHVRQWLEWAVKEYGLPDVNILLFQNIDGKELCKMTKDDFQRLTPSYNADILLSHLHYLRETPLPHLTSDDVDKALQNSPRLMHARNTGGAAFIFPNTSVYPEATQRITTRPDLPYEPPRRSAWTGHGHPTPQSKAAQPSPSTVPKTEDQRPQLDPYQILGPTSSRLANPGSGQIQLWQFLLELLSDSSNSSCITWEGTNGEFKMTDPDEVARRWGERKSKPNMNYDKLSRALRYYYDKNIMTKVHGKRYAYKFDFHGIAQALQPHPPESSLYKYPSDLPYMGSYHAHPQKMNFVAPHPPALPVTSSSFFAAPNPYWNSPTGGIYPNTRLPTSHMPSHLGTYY
How it was run: as §1

ELF1 = ELF1 (Homo sapiens, UniProt P32519 1-619)
How it was run: as §1

EHF = molecular target: T5, EHF (Homo sapiens, UniProt Q9NZC4 1-300)
T5 sequence: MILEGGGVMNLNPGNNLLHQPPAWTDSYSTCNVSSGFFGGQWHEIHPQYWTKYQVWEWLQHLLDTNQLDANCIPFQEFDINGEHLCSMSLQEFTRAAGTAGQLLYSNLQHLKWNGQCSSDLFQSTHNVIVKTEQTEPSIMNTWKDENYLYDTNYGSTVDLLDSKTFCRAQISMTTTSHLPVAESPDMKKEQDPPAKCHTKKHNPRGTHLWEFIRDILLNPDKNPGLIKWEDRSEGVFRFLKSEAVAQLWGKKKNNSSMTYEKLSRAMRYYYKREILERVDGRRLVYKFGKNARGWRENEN
How it was run: as §1

SPI1 = SPI1 (Homo sapiens, UniProt P17947 1-270)
How it was run: as §1

SPIB = SPIB (Homo sapiens, UniProt Q01892 1-262)
How it was run: as §1

ELK3 = molecular target: T6, ELK3 (Homo sapiens, UniProt P41970 1-407)
T6 sequence: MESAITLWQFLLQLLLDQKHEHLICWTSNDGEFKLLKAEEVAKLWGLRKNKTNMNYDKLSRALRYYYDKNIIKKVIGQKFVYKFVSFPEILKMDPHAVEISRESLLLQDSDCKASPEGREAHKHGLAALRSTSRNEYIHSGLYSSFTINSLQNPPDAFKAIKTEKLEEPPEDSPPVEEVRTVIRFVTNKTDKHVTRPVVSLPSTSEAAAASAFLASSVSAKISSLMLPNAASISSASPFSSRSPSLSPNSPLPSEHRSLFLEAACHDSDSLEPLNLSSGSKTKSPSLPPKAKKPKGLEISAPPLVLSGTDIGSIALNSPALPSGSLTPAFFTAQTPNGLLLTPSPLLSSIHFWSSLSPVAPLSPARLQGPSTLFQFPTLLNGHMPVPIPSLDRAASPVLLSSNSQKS
How it was run: as §1

Sequence of ELF1 (P32519 whole entry): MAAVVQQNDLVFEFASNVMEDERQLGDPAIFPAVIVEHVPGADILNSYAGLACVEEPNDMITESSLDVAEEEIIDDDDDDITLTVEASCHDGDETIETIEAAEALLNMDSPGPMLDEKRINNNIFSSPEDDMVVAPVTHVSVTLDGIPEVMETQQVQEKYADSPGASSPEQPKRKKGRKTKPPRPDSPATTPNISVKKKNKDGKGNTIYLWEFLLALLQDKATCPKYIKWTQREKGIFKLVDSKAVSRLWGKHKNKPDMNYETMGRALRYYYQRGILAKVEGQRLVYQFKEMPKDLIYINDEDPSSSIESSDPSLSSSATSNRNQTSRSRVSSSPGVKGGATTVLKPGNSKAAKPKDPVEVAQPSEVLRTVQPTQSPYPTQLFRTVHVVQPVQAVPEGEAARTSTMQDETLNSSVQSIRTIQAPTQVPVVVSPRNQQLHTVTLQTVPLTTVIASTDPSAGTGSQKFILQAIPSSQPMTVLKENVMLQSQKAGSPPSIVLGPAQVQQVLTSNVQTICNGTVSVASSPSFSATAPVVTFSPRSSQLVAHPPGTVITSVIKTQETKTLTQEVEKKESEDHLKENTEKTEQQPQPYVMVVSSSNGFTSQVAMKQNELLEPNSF
Sequence of SPIB (Q01892 whole entry): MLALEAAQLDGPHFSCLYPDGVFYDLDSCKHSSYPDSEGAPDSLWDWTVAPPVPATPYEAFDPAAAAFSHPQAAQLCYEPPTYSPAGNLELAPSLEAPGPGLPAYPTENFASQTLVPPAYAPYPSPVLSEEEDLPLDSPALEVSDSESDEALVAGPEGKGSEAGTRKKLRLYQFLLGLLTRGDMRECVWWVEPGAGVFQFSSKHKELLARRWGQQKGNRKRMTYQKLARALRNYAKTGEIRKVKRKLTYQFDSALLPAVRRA

Sequence: AACGTT
- binding signal (FLI1): 1.07 fold enrichment (6-mer frequency, TF over GST control)
- binding signal (ELK1): 1.15 fold enrichment (6-mer frequency, TF over GST control)
- binding signal (GABPA): 1.04 fold enrichment (6-mer frequency, TF over GST control)
- binding signal (ERG): 1.15 fold enrichment (6-mer frequency, TF over GST control)
- binding signal (ELF1): 1.14 fold enrichment (6-mer frequency, TF over GST control)
- binding signal (EHF): 1.09 fold enrichment (6-mer frequency, TF over GST control)
- binding signal (SPI1): 1.06 fold enrichment (6-mer frequency, TF over GST control)
- binding signal (SPIB): 1.15 fold enrichment (6-mer frequency, TF over GST control)
- binding signal (ELK3): 1.28 fold enrichment (6-mer frequency, TF over GST control)

Sequence: TGCATT
- binding signal (FLI1): 1.34 fold enrichment (6-mer frequency, TF over GST control)
- binding signal (ELK1): 1.34 fold enrichment (6-mer frequency, TF over GST control)
- binding signal (GABPA): 1.37 fold enrichment (6-mer frequency, TF over GST control)
- binding signal (ERG): 1.24 fold enrichment (6-mer frequency, TF over GST control)
- binding signal (ELF1): 1.33 fold enrichment (6-mer frequency, TF over GST control)
- binding signal (EHF): 1.3 fold enrichment (6-mer frequency, TF over GST control)
- binding signal (SPI1): 1.31 fold enrichment (6-mer frequency, TF over GST control)
- binding signal (SPIB): 1.34 fold enrichment (6-mer frequency, TF over GST control)
- binding signal (ELK3): 1.35 fold enrichment (6-mer frequency, TF over GST control)

Sequence: ACACTA
- binding signal (FLI1): 1.11 fold enrichment (6-mer frequency, TF over GST control)
- binding signal (ELK1): 1.17 fold enrichment (6-mer frequency, TF over GST control)
- binding signal (GABPA): 1.13 fold enrichment (6-mer frequency, TF over GST control)
- binding signal (ERG): 1.12 fold enrichment (6-mer frequency, TF over GST control)
- binding signal (ELF1): 1.19 fold enrichment (6-mer frequency, TF over GST control)
- binding signal (EHF): 1.15 fold enrichment (6-mer frequency, TF over GST control)
- binding signal (SPI1): 1.11 fold enrichment (6-mer frequency, TF over GST control)
- binding signal (SPIB): 1.09 fold enrichment (6-mer frequency, TF over GST control)
- binding signal (ELK3): 1.1 fold enrichment (6-mer frequency, TF over GST control)

Sequence: TAGCAA
- binding signal (FLI1): 1.15 fold enrichment (6-mer frequency, TF over GST control)
- binding signal (ELK1): 1.21 fold enrichment (6-mer frequency, TF over GST control)
- binding signal (GABPA): 1.21 fold enrichment (6-mer frequency, TF over GST control)
- binding signal (ERG): 1.17 fold enrichment (6-mer frequency, TF over GST control)
- binding signal (ELF1): 1.23 fold enrichment (6-mer frequency, TF over GST control)
- binding signal (EHF): 1.23 fold enrichment (6-mer frequency, TF over GST control)
- binding signal (SPI1): 1.21 fold enrichment (6-mer frequency, TF over GST control)
- binding signal (SPIB): 1.34 fold enrichment (6-mer frequency, TF over GST control)
- binding signal (ELK3): 1.24 fold enrichment (6-mer frequency, TF over GST control)

Sequence: TTTCAA
- binding signal (FLI1): 1.24 fold enrichment (6-mer frequency, TF over GST control)
- binding signal (ELK1): 1.23 fold enrichment (6-mer frequency, TF over GST control)
- binding signal (GABPA): 1.31 fold enrichment (6-mer frequency, TF over GST control)
- binding signal (ERG): 1.25 fold enrichment (6-mer frequency, TF over GST control)
- binding signal (ELF1): 1.3 fold enrichment (6-mer frequency, TF over GST control)
- binding signal (EHF): 1.3 fold enrichment (6-mer frequency, TF over GST control)
- binding signal (SPI1): 1.32 fold enrichment (6-mer frequency, TF over GST control)
- binding signal (SPIB): 1.37 fold enrichment (6-mer frequency, TF over GST control)
- binding signal (ELK3): 1.33 fold enrichment (6-mer frequency, TF over GST control)

Sequence: CACCCC
- binding signal (FLI1): 1.2 fold enrichment (6-mer frequency, TF over GST control)
- binding signal (ELK1): 1.3 fold enrichment (6-mer frequency, TF over GST control)
- binding signal (GABPA): 1.35 fold enrichment (6-mer frequency, TF over GST control)
- binding signal (ERG): 1.22 fold enrichment (6-mer frequency, TF over GST control)
- binding signal (ELF1): 1.28 fold enrichment (6-mer frequency, TF over GST control)
- binding signal (EHF): 1.19 fold enrichment (6-mer frequency, TF over GST control)
- binding signal (SPI1): 1.24 fold enrichment (6-mer frequency, TF over GST control)
- binding signal (SPIB): 1.32 fold enrichment (6-mer frequency, TF over GST control)
- binding signal (ELK3): 1.31 fold enrichment (6-mer frequency, TF over GST control)

Sequence: TAAGGT
- binding signal (FLI1): 1.12 fold enrichment (6-mer frequency, TF over GST control)
- binding signal (ELK1): 1.08 fold enrichment (6-mer frequency, TF over GST control)
- binding signal (GABPA): 1.14 fold enrichment (6-mer frequency, TF over GST control)
- binding signal (ERG): 1.01 fold enrichment (6-mer frequency, TF over GST control)
- binding signal (ELF1): 1.04 fold enrichment (6-mer frequency, TF over GST control)
- binding signal (EHF): 1.17 fold enrichment (6-mer frequency, TF over GST control)
- binding signal (SPI1): 1.02 fold enrichment (6-mer frequency, TF over GST control)
- binding signal (SPIB): 1.07 fold enrichment (6-mer frequency, TF over GST control)
- binding signal (ELK3): 1.13 fold enrichment (6-mer frequency, TF over GST control)

Sequence: GAAGCA
- binding signal (FLI1): 1.23 fold enrichment (6-mer frequency, TF over GST control)
- binding signal (ELK1): 1.35 fold enrichment (6-mer frequency, TF over GST control)
- binding signal (GABPA): 1.3 fold enrichment (6-mer frequency, TF over GST control)
- binding signal (ERG): 1.34 fold enrichment (6-mer frequency, TF over GST control)
- binding signal (ELF1): 1.25 fold enrichment (6-mer frequency, TF over GST control)
- binding signal (EHF): 1.26 fold enrichment (6-mer frequency, TF over GST control)
- binding signal (SPI1): 1.28 fold enrichment (6-mer frequency, TF over GST control)
- binding signal (SPIB): 1.25 fold enrichment (6-mer frequency, TF over GST control)
- binding signal (ELK3): 1.43 fold enrichment (6-mer frequency, TF over GST control)
